# Only some compounds are listed: those with a hit (about 10% of all), similar ones and a draw of the others.
# CtBP-E1A inh = qHTS Assay for Inhibitors of the CtBP/E1A Interaction; CtBP / adenovirus E1A interaction (AlphaScreen); AlphaScreen GST-E1A/His-CtBP binding, 1536-well; hits give low values; 0.49% of 340,000 active; AID 651724, 2012; activity change, % (concentration not given with the values); in the data active means activity change below about -65%; inconclusive means mostly about -30% to -63%; further: on the % scale 0 is the no-effect control and ±100 the full control effect
#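 Steps: dispense buffer (Tris pH 8.0, NaCl 300 mM, TCEP 1 mM, BSA, Tween 20); add 5X protein mix (GST-E1A, His-CtBP, 125 nM each); pin 23 nL compound; 2 h at 37 °C, dark; add 5X beads (50 ug/mL); 1 h; read.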
# HP1b chromo inh = HTS for Inhibitors of HP1-beta Chromodomain Interactions with Methylated Histone Tails. Chromobox protein homolog 1 (Homo sapiens), P83916. AlphaScreen HP1-beta / biotin-H3K9me3 peptide binding. Potency, µM (highest dose often 114 µM), for inactives: at the top dose activity change, negative = inhibition, usual class: inhibitors. 0.56% of 390,000 active. AID 540317, 2011; further: potency means the concentration at half of the fitted maximal effect; nearly all actives have a fitted effect of over 70% in size
#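 AlphaScreen: HP1-beta (50 nM) preformed 30 min with biotin-H3(1-18)K9me3 peptide (50 nM) in PBS pH 7.4, 0.01% Tween-20. Compound added for 30 min at RT, then streptavidin donor/nickel chelate acceptor beads (10 ug/mL) for 30 min.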
# Six1-Eya2 inh = qHTS Assay for Inhibitors of the Six1/Eya2 Interaction. 0.56% of 360,000 active. AID 651725, 2012. AlphaScreen GST-Six1/His-Eya2 binding, biochemical; hits give low values. activity change, % (no concentration beside the values); in the data active means activity change below about -65%; inconclusive means mostly about -30% to -63%; further: on the % scale 0 is the no-effect control and ±100 the full control effect
# Target sequence (O00167 whole entry, looked up): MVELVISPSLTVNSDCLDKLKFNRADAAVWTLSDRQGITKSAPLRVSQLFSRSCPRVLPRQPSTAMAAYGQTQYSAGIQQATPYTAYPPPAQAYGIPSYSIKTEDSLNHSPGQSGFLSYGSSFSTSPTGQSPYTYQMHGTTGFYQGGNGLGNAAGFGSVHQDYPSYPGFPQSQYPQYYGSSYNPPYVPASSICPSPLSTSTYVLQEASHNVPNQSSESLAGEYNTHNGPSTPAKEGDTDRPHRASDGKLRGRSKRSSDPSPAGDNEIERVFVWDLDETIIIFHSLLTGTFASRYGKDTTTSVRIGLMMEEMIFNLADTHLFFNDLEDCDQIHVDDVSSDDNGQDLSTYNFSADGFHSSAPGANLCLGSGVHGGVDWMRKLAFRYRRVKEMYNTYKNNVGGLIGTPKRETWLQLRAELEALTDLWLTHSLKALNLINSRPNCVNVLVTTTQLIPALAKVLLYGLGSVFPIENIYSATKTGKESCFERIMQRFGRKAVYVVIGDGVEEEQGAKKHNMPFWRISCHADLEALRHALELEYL
# Target sequence (Q15475 whole entry, looked up): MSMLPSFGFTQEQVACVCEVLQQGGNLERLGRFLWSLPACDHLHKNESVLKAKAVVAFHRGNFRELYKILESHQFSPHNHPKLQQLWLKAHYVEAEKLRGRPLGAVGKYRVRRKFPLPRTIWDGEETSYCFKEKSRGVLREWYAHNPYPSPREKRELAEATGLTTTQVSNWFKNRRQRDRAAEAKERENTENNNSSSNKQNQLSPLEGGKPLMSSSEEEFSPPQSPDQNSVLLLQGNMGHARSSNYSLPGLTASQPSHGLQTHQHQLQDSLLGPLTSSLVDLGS
#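 AlphaScreen luminescence read after one hour at 37 °C in darkness. Pin-transferred compounds met GST-Six1 and His-Eya2 protein (5X stock 250 nM/500 nM) plus glutathione donor and Ni-chelate acceptor beads (5X, 50 ug/mL).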
# JMJD2A Tudor = qHTS Assay for Inhibitors of JMJD2A-Tudor Domain; AlphaScreen JMJD2A-Tudor / H3K4me3 peptide binding; Potency, µM (top dose mostly 114 µM), without a hit: top-dose activity change, negative = inhibition, usual class: inhibitors; 4.4% of 390,000 active; AID 504339, 2011; further: potency means the concentration at half of the fitted maximal effect; on the % scale 0 is the no-effect control and ±100 the full control effect; nearly all actives have a fitted effect of over 50% in size
# BAZ2B inh = qHTS Assay for Inhibitors of BAZ2B. 4.4% of 360,000 active. Potency, µM (series often up to 114 µM), for the others: top-dose activity change, negative = inhibition, most hits filed as inhibitors. Bromodomain adjacent to zinc finger domain protein 2B (Homo sapiens), Q9UIF8. AID 504333, 2011. AlphaScreen BAZ2B-H3K14Ac peptide displacement; further: potency means the concentration at half of the fitted maximal effect; on the % scale 0 is the no-effect control and ±100 the full control effect; nearly all actives have a fitted effect of over 60% in size
#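 Compounds, titrated to a top concentration of 110 uM, were incubated 30 min at room temperature with preformed BAZ2B/acetyl-K14 H3 peptide complex (50 nM each). Proximity signal was measured by AlphaScreen after 20 min with beads.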
# G9a inh = qHTS Assay for Inhibitors of Histone Lysine Methyltransferase G9a; Histone-lysine N-methyltransferase EHMT2 (Homo sapiens), Q96KQ7; G9a H3K9 monomethylation, AlphaScreen, 2 h; Potency, µM (highest dose often 102 µM), for inactives: at the highest dose activity, negative = inhibition, hits mostly inhibitors; 8.8% of 350,000 active; further: potency means the concentration at half of the fitted maximal effect; on the % scale 0 is the no-effect control and ±100 the full control effect; nearly all actives have a fitted effect of over 75% in size
#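 Quantitative HTS format: methyltransferase activity on a biotin-tagged H3K9 peptide is measured by AlphaScreen, using a rabbit anti-monomethyl-H3K9 antibody with streptavidin donor and anti-IgG acceptor beads. Final levels are 20 nM enzyme, 500 nM peptide, 20 uM SAM; 2 h RT.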
# Numbers without * were called inactive; ? = inconclusive; . = not tested or not shown; [ ] = dose if it differs, or a comment. Unless noted, the call rests on the fitted dose curve; in most records, active means well fitted inhibition curve with a large enough effect; inconclusive means small, poorly fitted or top-dose-only effect; inactive means no such curve, though single readings can be large or run the other way.
SMILES,CtBP-E1A inh,HP1b chromo inh,Six1-Eya2 inh,JMJD2A Tudor,BAZ2B inh,G9a inh
COc1cc(NC(=O)C(OC(=O)CNC(=O)c2ccccc2)c2ccccc2)cc(C(F)(F)F)c1 (configuration not stated),.,.,.,-14.4%,.,.
CCOC(=O)Cn1c2c(c(=N)c3c1CCC3)CCC2,4.5,57.0%,9.0,-0.9%,58.0%,11.8%[59 µM]
CCOc1cccc(CNC(=O)c2ccc(N3CCCC3)c(NC(=O)NCc3ccc(F)cc3)c2)c1,.,28.4%,.,-2.0%,-10.7%,1.1%[12.7 µM]
C=CCc1ccc(OCCOCCNCCCC)c(OC)c1,-0.3,?,-5.2,3.98µM*,50.1µM*,?
COc1ccc(C(=O)NC(=S)NNC(=O)[C@H]2C[C@@H]2c2ccccc2)cc1OC,-13.9,-3.0%,-20.4,-25.4%,-0.4%,44.7µM*
Cc1ccc2nc(N3C(=O)C(O)=C(C(=O)c4ccc(C)o4)C3c3ccco3)sc2c1 (configuration not stated),-1.0,-11.8%,-3.5,50.1µM*,50.1µM*,?
CCOC(=O)CSc1nc2sc3c(c2c(=O)n1-c1ccc(C)cc1)CCN(C)C3,?,7.9%,-18.1,-28.1%,-10.1%,?
CCNc1ccc(S(=O)(=O)N(C)C)cc1NCC(=O)Nc1ccccc1Cl,-6.3,-23.6%,-9.8,?,?,39.8µM*
COc1ccc(-c2csc(Nc3ccc(S(=O)(=O)Nc4cc(C)on4)cc3)n2)cc1C,.,-14.7%,-6.1,?,50.1µM*,39.8µM*
COc1cc(-c2nc3ccccn3c2/N=C/c2cccc(OC)c2O)ccc1O,-9.9,20.2%,6.0,?,-15.4%,8.9%
Cc1c(NC(=O)Nc2ccc([N+](=O)[O-])cc2)c(=O)n(-c2ccccc2)n1C,8.0,12.6%,5.0,15.8µM*,-3.2%,18.0%
COc1c(Cl)cc(Cl)cc1/C=C(\C#N)c1nc2ccccc2[nH]1,.,0.9%,.,-0.3%,-1.4%,-3.6%[59 µM]
CCCCC(Sc1nc2cc3c(cc2c(=O)n1CCCC(=O)NCc1ccc2c(c1)OCO2)OCO3)C(=O)OCC (configuration not stated),.,28.8%,.,-4.7%,-2.8%,5.3%[59 µM]
CCC(=O)N(Cc1cc(=O)[nH]c2ccccc12)c1ccc(C)cc1C,1.9,27.2%,-1.3,-6.2%,-29.1%,70.8µM*
CCOc1ccc(CCNC(=O)C2CC=CCC2C(=O)OC(C)C)cc1OCC (configuration not stated),1.9,27.2%,4.8,-2.1%,-2.1%,13.3%
CCn1cc(C(=O)N2CCN(c3ccccc3OC)CC2)c(=O)c2cc(S(=O)(=O)N3CCC(C)CC3)ccc21,.,0.3%,.,-26.7%,.,-7.3%[59 µM]
CC(C(=O)Nc1ccc(C(F)(F)F)cc1)N(C)CC(=O)N1CCN(Cc2ccccc2)CC1 (configuration not stated),-2.6,20µM*,0.3,0.891µM*,.,.
COc1cnc(-c2ccccn2)nc1Oc1cccc(C(F)(F)F)c1,.,.,.,.,?,-10.8%
CC1=NN(c2ccccc2)C(=O)/C1=C\c1ccc(Oc2ccc([N+](=O)[O-])cc2[N+](=O)[O-])cc1,3.1,?,-8.2,39.8µM*,39.8µM*,44.7µM*
CCC(=O)N1CCc2cc(Br)cc(S(=O)(=O)N3CCCC(C(=O)Nc4cc(C)ccc4OC)C3)c21 (configuration not stated),.,10.0%,.,-10.2%,-11.0%,-4.8%[59 µM]
C=CC(=O)Nc1sc2c(c1C(N)=O)CCCC2,4.2,20.7%,13.0,-11.8%,2.1%,-13.8%[2.33 µM]
Cc1cc(C)c2c(N=NN3CCCCC3)[nH]nc2n1,-6.3,14.3%,0.8,-0.7%,-12.1%,44.7µM*
Cc1ccc(C)c(NCC(O)c2ccccc2)c1 (configuration not stated),-9.9,3.3%,-7.0,-15.9%,-33.3%,70.8µM*
O=C(NC1CCC(O)CC1)c1cc(-c2ccco2)nc2ccccc12 (configuration not stated),3.6,-14.5%,-17.7,?,22.4µM*,39.8µM*
O=C(COC(=O)CCC(=O)c1ccc(F)cc1)Nc1ccccc1,0.0,26.4%,12.4,-9.0%,1.3%,22.2%[0.0925 µM]
SMILES,CtBP-E1A inh,HP1b chromo inh,Six1-Eya2 inh,JMJD2A Tudor,BAZ2B inh,G9a inh
COc1ccc(Br)cc1CNC(=O)CCSCc1ccc(C)cc1,.,-10.2%,.,1.5%,6.3%,1.3%[59 µM]
CCC[C@H](N[C@@H](C)C(=O)N1[C@@H]2CCCC[C@H]2C[C@H]1C(=O)O)C(=O)OCC,.,.,.,.,.,8.6%[59 µM]
O=C(Nc1ccc2nc(SCC(=O)N3CCCC3)sc2c1)c1ccccc1F,.,12.0%,.,-18.9%,-3.8%,-1.8%[59 µM]
Cc1cc(OCC(=O)Nc2cc(-c3nc4ccccc4[nH]3)ccc2C)ccc1Cl,.,33.6%,.,-20.9%,-33.4%,13.4%[59 µM]
CCC1CCCCN1S(=O)(=O)c1ccc(C(=O)N(CCCN(C)C)c2nc3cc4c(cc3s2)OCO4)cc1 (configuration not stated),?,-11.3%,-27.8,?,?,56.2µM*
CCCCn1c(N)c(N(CCC(C)C)C(=O)C2CCCC2)c(=O)[nH]c1=O,.,50.9%,3.7,-4.7%,-3.2%,20µM*
CC(=O)Oc1ccc(C(=O)[C@H]2[C@H]3C(=O)N(c4cccc5ccccc45)C(=O)[C@H]3[C@@H]3C=CC=NN32)cc1,2.5,-20.3%,?,?,?,?
Cc1cc(C)cc(NC(=O)CSc2nccn2-c2ccccc2)c1,.,13.3%[57 µM],.,?,?,?
COc1ccc(/C=C2\SC(=S)N(CCC(=O)NCCCn3ccnc3)C2=O)cc1,.,44.1%,-17.1,16.3%,25.1µM*,56.2µM*
Cc1cccc(OCCNc2cc(N3CCN(CCO)CC3)ccc2[N+](=O)[O-])c1,21.4,-28.2%,?,?,?,44.7µM*
CN(C(=O)CSc1nc2ccccc2n1Cc1cccc(C(F)(F)F)c1)c1ccccc1,.,3.2%,.,-10.3%,5.0%,0.9%[59 µM]
CCOC(=O)c1[nH]c(C)c(C(=O)NCc2cccnc2)c1C,5.3,50.2%,-3.4,-15.7%,12.8%,35.5µM*
O=[N+]([O-])c1ccc(Cl)cc1C=NNc1ccccn1,6.0,22.7%,-4.2,-13.2%,.,.
CC1=C(C(=O)Nc2ccc(C)cc2C)C(c2ccc(C(C)C)cc2)n2nc(C(F)(F)F)nc2N1 (configuration not stated),.,?,.,?,0.0%,-11.9%[59 µM]
Cc1ccc(/C=C2/NC(=O)N(Cc3ccc(Br)cc3)C2=O)o1,14.2,-2.3%,-3.7,50.1µM*,-12.9%,31.6µM*
